Reference: paper PMC7862700, “An all-to-all approach to the identification of sequence-specific readers for epigenetic DNA modifications on cytosine”

Key:
Experiment in all cases: DAPPL (digital affinity profiling via proximity ligation, sequencing); 10 mM Tris-HCl pH 7.5, 50 mM NaCl, 1 mM DTT, 4% glycerol, room temperature, 30 min; GST-TFs on glutathione beads, 16-mer random dsDNA library, 0.1% formaldehyde crosslink after washing; high values mean tight binding
[1] = biological target: T1, FEV (Homo sapiens, UniProt Q99581 1-238); settings: protein: recombinant; tags: N-terminal GST; dsDNA, one strand shown
T1 sequence: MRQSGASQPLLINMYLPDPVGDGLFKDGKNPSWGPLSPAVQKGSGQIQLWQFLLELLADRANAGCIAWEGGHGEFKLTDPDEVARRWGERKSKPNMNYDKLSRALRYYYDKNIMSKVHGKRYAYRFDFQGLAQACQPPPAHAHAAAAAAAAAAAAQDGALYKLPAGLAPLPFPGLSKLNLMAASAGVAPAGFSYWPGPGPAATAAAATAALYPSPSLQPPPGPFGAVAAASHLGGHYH
Method in brief: (§1)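 Beads coated with glutathione captured GST-fused human transcription factors that had been expressed in yeast, and the factors were then given DNA barcodes and pooled with a tag-only sample. The pools were incubated with 200 nmole of a random double-stranded 16-mer DNA library in Tris/NaCl/DTT/glycerol buffer for 30 min at room temperature, washed, crosslinked with 0.1% formaldehyde and proximity-ligated with BsaI/T4 ligase at 37 °C for 1 h. PCR amplification and Illumina NextSeq500 sequencing came last. Binding signal is each hexamer's read frequency for a factor divided by its frequency for the tag-only sample.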

[2] = biological target: ETV5 (Homo sapiens, UniProt P41161 1-510); settings: protein: recombinant; tags: N-terminal GST; dsDNA, one strand shown
ETV5, sequence (P41161 whole entry): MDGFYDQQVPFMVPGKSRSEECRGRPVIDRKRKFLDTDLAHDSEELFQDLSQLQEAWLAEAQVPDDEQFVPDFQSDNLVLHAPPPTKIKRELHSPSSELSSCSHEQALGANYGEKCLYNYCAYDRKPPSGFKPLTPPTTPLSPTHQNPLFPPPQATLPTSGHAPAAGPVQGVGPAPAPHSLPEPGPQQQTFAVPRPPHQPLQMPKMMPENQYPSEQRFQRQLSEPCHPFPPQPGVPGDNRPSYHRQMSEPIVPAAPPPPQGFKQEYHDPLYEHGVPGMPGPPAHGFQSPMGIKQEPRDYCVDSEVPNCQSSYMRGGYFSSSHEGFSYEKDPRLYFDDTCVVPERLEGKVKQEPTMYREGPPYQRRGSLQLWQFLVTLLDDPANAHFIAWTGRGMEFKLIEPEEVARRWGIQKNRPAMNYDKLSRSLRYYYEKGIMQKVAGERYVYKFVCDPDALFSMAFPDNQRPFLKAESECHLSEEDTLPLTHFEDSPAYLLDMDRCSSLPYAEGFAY
Method in brief: as §1

[3] = biological target: HSF1 (Homo sapiens, UniProt Q00613 1-529); settings: protein: recombinant; tags: N-terminal GST; chain copies: 3; dsDNA, one strand shown
HSF1, sequence (Q00613 whole entry): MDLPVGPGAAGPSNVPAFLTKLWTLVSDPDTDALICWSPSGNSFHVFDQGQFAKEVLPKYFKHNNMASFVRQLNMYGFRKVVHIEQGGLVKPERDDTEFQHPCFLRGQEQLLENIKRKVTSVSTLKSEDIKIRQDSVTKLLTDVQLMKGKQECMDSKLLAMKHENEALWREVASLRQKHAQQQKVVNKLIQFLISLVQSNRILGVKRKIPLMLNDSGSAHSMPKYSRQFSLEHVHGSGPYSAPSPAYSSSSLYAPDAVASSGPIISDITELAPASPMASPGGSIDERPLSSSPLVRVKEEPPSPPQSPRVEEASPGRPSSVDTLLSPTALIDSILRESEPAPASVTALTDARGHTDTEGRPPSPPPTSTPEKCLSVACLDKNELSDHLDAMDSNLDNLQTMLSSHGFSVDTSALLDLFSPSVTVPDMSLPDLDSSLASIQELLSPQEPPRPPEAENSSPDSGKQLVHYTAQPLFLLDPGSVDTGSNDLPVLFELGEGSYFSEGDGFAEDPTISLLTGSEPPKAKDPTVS
Method in brief: as §1

[4] = biological target: T2, SPIC (Homo sapiens, UniProt Q8N5J4 1-248); settings: protein: recombinant; tags: N-terminal GST; dsDNA, one strand shown
T2 sequence: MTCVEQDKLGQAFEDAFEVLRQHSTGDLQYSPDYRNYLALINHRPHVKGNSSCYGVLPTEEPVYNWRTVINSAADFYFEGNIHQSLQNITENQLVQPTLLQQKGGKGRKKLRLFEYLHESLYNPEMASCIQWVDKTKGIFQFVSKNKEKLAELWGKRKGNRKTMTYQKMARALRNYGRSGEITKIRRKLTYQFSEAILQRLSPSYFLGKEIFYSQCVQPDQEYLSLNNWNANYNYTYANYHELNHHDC
Method in brief: as §1

[5] = biological target: ELF4 (Homo sapiens, UniProt Q99607 1-663); settings: protein: recombinant; tags: N-terminal GST; dsDNA, one strand shown
ELF4, sequence (Q99607 whole entry): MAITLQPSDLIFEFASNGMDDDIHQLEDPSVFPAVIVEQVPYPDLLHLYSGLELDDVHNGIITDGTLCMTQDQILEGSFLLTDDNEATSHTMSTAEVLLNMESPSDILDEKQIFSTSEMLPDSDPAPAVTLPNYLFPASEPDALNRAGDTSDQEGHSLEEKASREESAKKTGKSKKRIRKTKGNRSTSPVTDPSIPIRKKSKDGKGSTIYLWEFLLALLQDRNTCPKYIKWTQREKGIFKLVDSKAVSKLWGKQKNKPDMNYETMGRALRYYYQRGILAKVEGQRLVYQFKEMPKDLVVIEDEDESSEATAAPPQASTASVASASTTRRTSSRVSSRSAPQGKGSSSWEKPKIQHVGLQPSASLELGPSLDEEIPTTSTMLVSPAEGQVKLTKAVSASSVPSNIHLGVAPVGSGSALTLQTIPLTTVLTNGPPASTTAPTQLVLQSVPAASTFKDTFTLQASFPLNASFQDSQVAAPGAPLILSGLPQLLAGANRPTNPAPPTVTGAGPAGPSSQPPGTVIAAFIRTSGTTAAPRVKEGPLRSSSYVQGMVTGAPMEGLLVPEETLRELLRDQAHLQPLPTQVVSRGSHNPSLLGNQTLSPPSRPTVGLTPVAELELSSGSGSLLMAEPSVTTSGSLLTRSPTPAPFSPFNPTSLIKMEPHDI
Method in brief: as §1

[6] = biological target: T3, ELK4 (Homo sapiens, UniProt P28324-2 1-405); settings: protein: recombinant; tags: N-terminal GST; dsDNA, one strand shown
T3 sequence: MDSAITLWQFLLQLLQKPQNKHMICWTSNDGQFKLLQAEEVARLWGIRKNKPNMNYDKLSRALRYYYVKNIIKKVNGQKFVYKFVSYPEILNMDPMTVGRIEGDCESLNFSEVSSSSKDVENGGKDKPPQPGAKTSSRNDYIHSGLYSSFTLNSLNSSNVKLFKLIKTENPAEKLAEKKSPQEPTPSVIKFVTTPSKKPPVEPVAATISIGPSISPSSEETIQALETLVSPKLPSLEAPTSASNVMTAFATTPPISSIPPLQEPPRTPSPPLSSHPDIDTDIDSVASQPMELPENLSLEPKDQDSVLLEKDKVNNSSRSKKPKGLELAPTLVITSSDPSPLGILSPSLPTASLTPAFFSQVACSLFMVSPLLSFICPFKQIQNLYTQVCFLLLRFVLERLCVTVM
Method in brief: as §1

[7] = biological target: T4, ETV2 (Homo sapiens, UniProt O00321 1-342); settings: protein: recombinant; tags: N-terminal GST; dsDNA, one strand shown
T4 sequence: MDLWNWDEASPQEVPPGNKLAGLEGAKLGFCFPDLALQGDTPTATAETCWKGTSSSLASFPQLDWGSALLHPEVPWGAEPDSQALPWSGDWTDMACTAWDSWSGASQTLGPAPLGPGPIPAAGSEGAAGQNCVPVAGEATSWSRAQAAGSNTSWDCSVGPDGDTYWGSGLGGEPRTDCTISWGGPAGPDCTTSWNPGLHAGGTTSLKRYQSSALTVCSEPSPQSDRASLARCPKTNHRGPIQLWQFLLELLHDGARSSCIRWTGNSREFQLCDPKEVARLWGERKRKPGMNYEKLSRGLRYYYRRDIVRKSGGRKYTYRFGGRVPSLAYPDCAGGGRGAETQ
Method in brief: as §1

[8] = biological target: T5, ELF3 (Homo sapiens, UniProt P78545 1-371); settings: protein: recombinant; tags: N-terminal GST; dsDNA, one strand shown
T5 sequence: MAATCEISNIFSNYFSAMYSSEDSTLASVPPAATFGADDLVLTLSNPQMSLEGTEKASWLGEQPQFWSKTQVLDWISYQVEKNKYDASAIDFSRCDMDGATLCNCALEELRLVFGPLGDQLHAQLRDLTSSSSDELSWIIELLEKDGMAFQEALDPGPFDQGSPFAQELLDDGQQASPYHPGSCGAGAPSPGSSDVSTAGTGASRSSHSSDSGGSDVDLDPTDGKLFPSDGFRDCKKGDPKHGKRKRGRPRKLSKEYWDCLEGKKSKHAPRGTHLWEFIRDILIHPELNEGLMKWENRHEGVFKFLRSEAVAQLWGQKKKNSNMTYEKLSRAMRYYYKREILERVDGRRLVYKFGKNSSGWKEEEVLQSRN
Method in brief: as §1

[9] = biological target: CRX (Homo sapiens, UniProt O43186 1-299); settings: protein: recombinant; tags: N-terminal GST; dsDNA, one strand shown
CRX, sequence (O43186 whole entry): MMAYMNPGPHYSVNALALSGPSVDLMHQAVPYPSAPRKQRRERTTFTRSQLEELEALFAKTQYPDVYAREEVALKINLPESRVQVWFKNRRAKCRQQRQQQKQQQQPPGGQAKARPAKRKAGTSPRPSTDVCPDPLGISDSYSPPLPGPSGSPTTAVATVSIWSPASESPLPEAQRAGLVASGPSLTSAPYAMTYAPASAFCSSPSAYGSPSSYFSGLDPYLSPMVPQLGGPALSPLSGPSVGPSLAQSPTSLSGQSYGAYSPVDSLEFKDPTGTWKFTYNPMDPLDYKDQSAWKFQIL
Method in brief: as §1

[10] = biological target: ETV1 (Homo sapiens, UniProt P50549 1-477); settings: protein: recombinant; tags: N-terminal GST; dsDNA, one strand shown
ETV1, sequence (P50549 whole entry): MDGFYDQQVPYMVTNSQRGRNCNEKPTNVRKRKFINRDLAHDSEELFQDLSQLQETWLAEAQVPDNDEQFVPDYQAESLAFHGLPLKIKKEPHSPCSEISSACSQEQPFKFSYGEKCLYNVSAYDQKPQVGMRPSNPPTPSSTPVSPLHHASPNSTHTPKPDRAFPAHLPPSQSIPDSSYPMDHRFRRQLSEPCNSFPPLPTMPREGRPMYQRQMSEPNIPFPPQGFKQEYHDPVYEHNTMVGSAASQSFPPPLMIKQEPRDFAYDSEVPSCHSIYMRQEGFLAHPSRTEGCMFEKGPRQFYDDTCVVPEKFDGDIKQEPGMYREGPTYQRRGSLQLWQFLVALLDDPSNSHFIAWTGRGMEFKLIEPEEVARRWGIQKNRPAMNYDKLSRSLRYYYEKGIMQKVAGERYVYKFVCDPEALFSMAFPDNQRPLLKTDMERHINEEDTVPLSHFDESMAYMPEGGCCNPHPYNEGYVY
Method in brief: as §1

[11] = biological target: T6, ERF (Homo sapiens, UniProt P50548 1-548); settings: protein: recombinant; tags: N-terminal GST; dsDNA, one strand shown
T6 sequence: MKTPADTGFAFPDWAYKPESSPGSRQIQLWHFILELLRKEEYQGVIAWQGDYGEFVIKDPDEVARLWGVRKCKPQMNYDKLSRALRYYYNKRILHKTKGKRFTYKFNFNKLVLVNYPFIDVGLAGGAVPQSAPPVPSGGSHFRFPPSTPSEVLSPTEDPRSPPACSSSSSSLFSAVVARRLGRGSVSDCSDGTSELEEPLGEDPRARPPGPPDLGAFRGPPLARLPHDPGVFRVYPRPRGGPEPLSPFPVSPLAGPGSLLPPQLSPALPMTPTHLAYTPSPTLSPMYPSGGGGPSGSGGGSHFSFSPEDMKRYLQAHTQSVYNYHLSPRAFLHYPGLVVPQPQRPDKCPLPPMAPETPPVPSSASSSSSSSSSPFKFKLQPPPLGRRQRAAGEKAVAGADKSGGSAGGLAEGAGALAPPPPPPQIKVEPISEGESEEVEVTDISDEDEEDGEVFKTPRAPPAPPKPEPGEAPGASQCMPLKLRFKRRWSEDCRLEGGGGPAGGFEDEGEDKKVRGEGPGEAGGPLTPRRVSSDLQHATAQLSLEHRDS
Method in brief: as §1

[12] = biological target: T7, ETV3L (Homo sapiens, UniProt Q6ZN32 1-361); settings: protein: recombinant; tags: N-terminal GST; dsDNA, one strand shown
T7 sequence: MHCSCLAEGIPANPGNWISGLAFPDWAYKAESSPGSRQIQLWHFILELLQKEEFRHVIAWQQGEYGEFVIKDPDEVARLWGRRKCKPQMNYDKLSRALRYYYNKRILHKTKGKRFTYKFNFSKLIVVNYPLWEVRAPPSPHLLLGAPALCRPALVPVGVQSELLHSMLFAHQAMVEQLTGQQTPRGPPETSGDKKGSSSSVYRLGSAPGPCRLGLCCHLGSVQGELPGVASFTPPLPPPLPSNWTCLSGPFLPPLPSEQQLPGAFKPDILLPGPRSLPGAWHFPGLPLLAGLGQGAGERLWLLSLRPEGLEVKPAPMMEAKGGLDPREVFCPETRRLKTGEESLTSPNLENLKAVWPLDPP
Method in brief: as §1

[13] = biological target: T8, ETS2 (Homo sapiens, UniProt P15036 1-469); settings: protein: recombinant; tags: N-terminal GST; dsDNA, one strand shown
T8 sequence: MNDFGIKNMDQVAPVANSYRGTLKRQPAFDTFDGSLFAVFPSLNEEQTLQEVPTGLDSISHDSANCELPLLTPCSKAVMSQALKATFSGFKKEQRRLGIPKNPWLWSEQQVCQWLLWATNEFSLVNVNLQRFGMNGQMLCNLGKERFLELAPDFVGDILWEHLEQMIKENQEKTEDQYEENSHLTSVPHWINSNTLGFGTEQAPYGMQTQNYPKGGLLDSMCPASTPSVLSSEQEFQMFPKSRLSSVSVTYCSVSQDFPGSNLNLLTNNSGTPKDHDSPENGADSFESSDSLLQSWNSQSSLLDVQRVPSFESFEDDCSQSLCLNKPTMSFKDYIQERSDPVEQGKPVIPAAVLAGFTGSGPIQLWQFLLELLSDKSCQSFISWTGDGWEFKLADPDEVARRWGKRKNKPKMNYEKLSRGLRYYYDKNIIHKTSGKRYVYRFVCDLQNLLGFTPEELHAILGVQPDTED
Method in brief: as §1

[14] = biological target: T9, SPDEF (Homo sapiens, UniProt O95238 1-335); settings: protein: recombinant; tags: N-terminal GST; dsDNA, one strand shown
T9 sequence: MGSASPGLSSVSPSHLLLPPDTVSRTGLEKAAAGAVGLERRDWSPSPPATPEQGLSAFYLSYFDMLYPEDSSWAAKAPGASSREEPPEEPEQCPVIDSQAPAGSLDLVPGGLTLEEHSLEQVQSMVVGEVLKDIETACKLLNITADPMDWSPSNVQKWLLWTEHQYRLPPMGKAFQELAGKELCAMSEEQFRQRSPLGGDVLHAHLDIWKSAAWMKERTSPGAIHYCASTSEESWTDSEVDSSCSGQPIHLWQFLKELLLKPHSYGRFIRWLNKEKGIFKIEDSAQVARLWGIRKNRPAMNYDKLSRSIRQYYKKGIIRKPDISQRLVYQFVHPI
Method in brief: as §1

[15] = biological target: T10, ETV7 (Homo sapiens, UniProt Q9Y603 1-341); settings: protein: recombinant; tags: N-terminal GST; dsDNA, one strand shown
T10 sequence: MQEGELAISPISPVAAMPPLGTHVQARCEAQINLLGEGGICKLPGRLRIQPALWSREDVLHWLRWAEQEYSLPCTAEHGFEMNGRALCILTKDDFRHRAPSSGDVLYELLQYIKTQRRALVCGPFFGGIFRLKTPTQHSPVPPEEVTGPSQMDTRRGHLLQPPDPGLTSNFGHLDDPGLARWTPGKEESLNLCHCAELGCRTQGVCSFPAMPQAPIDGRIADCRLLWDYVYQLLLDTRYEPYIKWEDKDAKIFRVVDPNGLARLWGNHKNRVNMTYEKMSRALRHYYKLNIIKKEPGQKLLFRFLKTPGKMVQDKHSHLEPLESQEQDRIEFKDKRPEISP
Method in brief: as §1

[16] = biological target: T11, ELF5 (Homo sapiens, UniProt Q9UKW6-2 1-255); settings: protein: recombinant; tags: N-terminal GST; dsDNA, one strand shown
T11 sequence: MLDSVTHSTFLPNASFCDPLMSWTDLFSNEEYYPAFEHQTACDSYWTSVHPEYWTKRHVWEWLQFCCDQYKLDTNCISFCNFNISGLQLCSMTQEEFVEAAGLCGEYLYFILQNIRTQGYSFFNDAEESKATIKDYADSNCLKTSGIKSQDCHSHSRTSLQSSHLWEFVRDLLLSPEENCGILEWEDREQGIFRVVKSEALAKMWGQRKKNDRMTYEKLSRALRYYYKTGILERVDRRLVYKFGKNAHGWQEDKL
Method in brief: as §1

[17] = biological target: T12, ETV3 (Homo sapiens, UniProt P41162-2 1-143); settings: protein: recombinant; tags: N-terminal GST; dsDNA, one strand shown
T12 sequence: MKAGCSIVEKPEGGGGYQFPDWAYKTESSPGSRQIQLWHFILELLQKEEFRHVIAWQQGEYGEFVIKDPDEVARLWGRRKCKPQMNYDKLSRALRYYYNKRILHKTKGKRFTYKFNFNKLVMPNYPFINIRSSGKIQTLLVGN
Method in brief: as §1

[18] = biological target: ETV6 (Homo sapiens, UniProt P41212 1-452); settings: protein: recombinant; tags: N-terminal GST; dsDNA, one strand shown
ETV6, sequence (P41212 whole entry): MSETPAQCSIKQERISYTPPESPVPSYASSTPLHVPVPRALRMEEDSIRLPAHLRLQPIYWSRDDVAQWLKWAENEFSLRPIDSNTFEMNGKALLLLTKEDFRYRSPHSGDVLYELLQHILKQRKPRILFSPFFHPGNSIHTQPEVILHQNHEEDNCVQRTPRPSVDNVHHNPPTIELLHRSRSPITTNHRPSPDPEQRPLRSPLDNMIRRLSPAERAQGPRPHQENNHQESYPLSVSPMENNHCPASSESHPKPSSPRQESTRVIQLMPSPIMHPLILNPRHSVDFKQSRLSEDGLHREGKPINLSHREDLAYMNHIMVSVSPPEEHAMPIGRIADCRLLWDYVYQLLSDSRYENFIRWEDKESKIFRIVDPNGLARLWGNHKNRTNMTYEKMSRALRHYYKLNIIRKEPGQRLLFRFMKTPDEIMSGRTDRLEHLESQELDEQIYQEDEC
Method in brief: as §1

## TCGTTC
[1]
  binding signal: 1.23 fold enrichment (6-mer frequency, TF over GST control)
[2]
  binding signal: 1.29 fold enrichment (6-mer frequency, TF over GST control)
[3]
  binding signal: 1.39 fold enrichment (6-mer frequency, TF over GST control)
[4]
  binding signal: 1.23 fold enrichment (6-mer frequency, TF over GST control)
[5]
  binding signal: 1.31 fold enrichment (6-mer frequency, TF over GST control)
[6]
  binding signal: 1.39 fold enrichment (6-mer frequency, TF over GST control)
[7]
  binding signal: 1.37 fold enrichment (6-mer frequency, TF over GST control)
[8]
  binding signal: 1.15 fold enrichment (6-mer frequency, TF over GST control)
[9]
  binding signal: 1.04 fold enrichment (6-mer frequency, TF over GST control)
[10]
  binding signal: 1.2 fold enrichment (6-mer frequency, TF over GST control)
[11]
  binding signal: 1.36 fold enrichment (6-mer frequency, TF over GST control)
[12]
  binding signal: 1.25 fold enrichment (6-mer frequency, TF over GST control)
[13]
  binding signal: 1.2 fold enrichment (6-mer frequency, TF over GST control)
[14]
  binding signal: 1.3 fold enrichment (6-mer frequency, TF over GST control)
[15]
  binding signal: 1.15 fold enrichment (6-mer frequency, TF over GST control)
[16]
  binding signal: 1.27 fold enrichment (6-mer frequency, TF over GST control)
[17]
  binding signal: 1.26 fold enrichment (6-mer frequency, TF over GST control)
[18]
  binding signal: 1.29 fold enrichment (6-mer frequency, TF over GST control)
